# Legend:
# Assay in all cases: PBM binding z-score (relative to random genomic background probes); higher = stronger binding; sequences stand for … in GC…GCGATTGACAGCGTAGAATGAAGG
# [1] = system: RARb homodimer (NR concentration 270 nM)
# How it was run: (§1)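 Custom Agilent 4×180K protein-binding microarrays carried double-stranded probes. Their 34-nt variable regions held direct-repeat seeds, single-nucleotide variants, half-site ablations and random human genomic background sequences. Arrays were incubated 1 h with ligand-free nuclear receptor dimers in PBS pH 7.4, 2% milk, 0.02% Triton X-100, 1 mM DTT, 0.2 mg/mL BSA and 0.4 mg/ml salmon testes DNA. Antibodies against each partner (one per run) detected binding, and scanned fluorescence was regression-normalized. Binding z-scores use random background probes as reference.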
# [2] = system: RARg:RXRa (NR concentration 270 nM, RXRa partner concentration 90 nM)
# How it was run: as §1
# [3] = system: RARg homodimer (NR concentration 270 nM)
# How it was run: as §1
# [4] = system: RXRa DBDmut IVT, anti-RXR (DBD mutation: RXRa K156A/R161A, NR concentration 90 nM)
# How it was run: as §1
# [5] = system: RXRa homodimer (NR concentration 180 nM)
# How it was run: as §1
# [6] = system: THRa:RXRa (NR concentration 90 nM, RXRa partner concentration 90 nM)
# How it was run: as §1
# [7] = system: THRa homodimer (NR concentration 90 nM)
# How it was run: as §1
# [8] = system: VDR homodimer (NR concentration 270 nM)
# How it was run: as §1
Sequence,PBM binding z-score [1],PBM binding z-score [2],PBM binding z-score [3],PBM binding z-score [4],PBM binding z-score [5],PBM binding z-score [6],PBM binding z-score [7],PBM binding z-score [8]
ACTAGCAGGCCAAGTTAGGGTCACTCAAACAAAG,3.53,4.02,2.89,-0.159,3.35,4.14,2.34,1.18
CCTGCTAGGTCATGGTAAGCTAATCTACAGTATG,2.79,3.8,4.48,1.84,2.62,2.98,1.22,-0.214
CTGACTGGGGCAAAGGTTACCATACTCAGTACGA,2.6,3.83,2.21,0.587,4.06,2.08,0.233,0.376
CATACAGGGTCAGCTAGGCCAAAGTAGGGACGGC,3.27,4.71,5.14,1.49,4.24,3.16,0.87,2.11
TATACAGTGTCAAAGGCCAGAGTACGAATGTCGA,1.59,1.53,1.65,-0.125,1.49,0.336,-0.189,0.636
CCTCGGAGGACAACAGGAGGTCTGAGCTGCCAGA,0.507,0.123,0.881,-0.213,-0.493,0.56,-0.246,-0.289
GCGACTGGGGCATCAGCAGGTTACCATAACTTAA,0.856,0.955,0.455,-0.108,0.462,1.09,-0.0496,-0.398
CGTCCAAGCTCAGAGAGGTCAGTGAATGCCGAGT,3.56,2.72,2.99,0.551,2.36,2.19,0.794,2.2
CAGCCTAGGTCAGTGCCAGTATAGGAGGAACGTT,2.5,2.55,3.53,0.655,0.856,1.44,0.501,-0.0639
AGAATGAGGTTATTAAGAACAGGGAATTGCGGTC,0.842,1.14,0.783,2.06,1.67,2.23,0.503,1.27
GGAACGAGGGTAAAGTTGATAGCATCTGTCGACG,0.332,0.683,0.562,0.929,0.974,0.383,-0.45,0.411
ATCGAAAGGTCGAAGCTGAGTATACCCACCCGAA,2.18,3.83,3.5,1.42,4.13,1.73,0.00439,0.746
ATCTCTAGGTAAAGATAGTTCAATGAATGCAAAT,1.4,1.08,1.05,0.373,0.737,1.05,-0.0901,1.15
AGTCAAAGTTCACTAGGTAACGTAGGATTCAGCT,3.85,4.87,5.63,4.05,3.74,1.98,0.256,3.59
TCTCGTAGGACACGAAAGGTCAGAGCTCGACATC,4.53,4.69,5.29,1.16,4.44,3.28,0.778,0.852
CCCAGTTGGTCAGGAGGTCACACACCGGATATGA,4.41,4.87,4.25,-0.0617,4.6,3.52,2.63,2.66
GCATATAGGTAATACGAGGTGAAAGTCCGATTGT,0.883,0.378,0.419,0.527,0.781,4.46,1.41,-0.0522
CAAACTAAGTCAAGAGGTCAAAGTCCGCTTCCCG,4.49,5.8,4.46,2.11,6.2,3.92,1.7,4.04
CCTAGCAGGCTAATCTGGGTCACTCAAGGCTTGA,1.8,0.393,0.769,0.246,0.687,3.19,0.623,0.114
TCTAGTTGGTCACGGAGGTTACACACGACGGGTA,2.39,2.29,2.43,0.609,2.16,1.71,0.725,0.629
CCAGACAGGTGACAAGGTAACTCAGCCTCGATTA,0.759,0.862,0.728,0.06,0.446,1.24,0.784,-0.45
TCCGCTAGGTCAGTTGGTCAGCTAACGAGCTGCC,2.85,2.77,3.75,0.733,1.01,1.27,0.178,-0.514
TCATTTAGGTAAAGGTGAAAGTCGAACGATATGA,1.52,1.74,1.44,0.874,2.07,2.01,0.0517,0.0443
TCTTATAGGTAAAGGTGAAAGTCGAACGATATGA,1.59,1.84,1.45,1.1,2.43,1.39,0.153,0.315
CGTCAAAGTTCAACGTAACGTAACAGAAAGCAGC,3.83,5.52,5.97,4.56,4.19,1.78,-0.366,3.03
TCGAGTAGGTTAGTCGGGGCATTGAGCCAACATA,0.349,-0.11,0.0255,0.159,-0.18,1,-0.457,-0.0737
GGAACGAGGGCAAAGTTGATAGCCTCTGTCGACG,1.42,2.14,1.91,2.49,1.84,1.35,-0.295,1.54
CGAACTAAGTCAGAACAGGACAGTGAAGGATGAT,0.68,0.103,0.431,0.106,0.167,1.14,-0.281,-0.107
